The whole screen tested about 310,000 compounds, of which about 14,000 (4.5%) showed an effect of 50% or more. The effect is printed as a negative number. Many of the other results were omitted from the sample, so strong results are more common in it than they were.
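Also: peak tail current of the secondary pulse compared with the same well before compound.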

The target in the assay is human ether-à-go-go-related gene (hERG) potassium channel (human, UniProt Q12809). Briefly: primary screen, population patch clamp on CHO cells stably expressing hERG; higher = less effect of the substance.
Chain of human ether-à-go-go-related gene (hERG) potassium channel (Q12809 whole entry, looked up): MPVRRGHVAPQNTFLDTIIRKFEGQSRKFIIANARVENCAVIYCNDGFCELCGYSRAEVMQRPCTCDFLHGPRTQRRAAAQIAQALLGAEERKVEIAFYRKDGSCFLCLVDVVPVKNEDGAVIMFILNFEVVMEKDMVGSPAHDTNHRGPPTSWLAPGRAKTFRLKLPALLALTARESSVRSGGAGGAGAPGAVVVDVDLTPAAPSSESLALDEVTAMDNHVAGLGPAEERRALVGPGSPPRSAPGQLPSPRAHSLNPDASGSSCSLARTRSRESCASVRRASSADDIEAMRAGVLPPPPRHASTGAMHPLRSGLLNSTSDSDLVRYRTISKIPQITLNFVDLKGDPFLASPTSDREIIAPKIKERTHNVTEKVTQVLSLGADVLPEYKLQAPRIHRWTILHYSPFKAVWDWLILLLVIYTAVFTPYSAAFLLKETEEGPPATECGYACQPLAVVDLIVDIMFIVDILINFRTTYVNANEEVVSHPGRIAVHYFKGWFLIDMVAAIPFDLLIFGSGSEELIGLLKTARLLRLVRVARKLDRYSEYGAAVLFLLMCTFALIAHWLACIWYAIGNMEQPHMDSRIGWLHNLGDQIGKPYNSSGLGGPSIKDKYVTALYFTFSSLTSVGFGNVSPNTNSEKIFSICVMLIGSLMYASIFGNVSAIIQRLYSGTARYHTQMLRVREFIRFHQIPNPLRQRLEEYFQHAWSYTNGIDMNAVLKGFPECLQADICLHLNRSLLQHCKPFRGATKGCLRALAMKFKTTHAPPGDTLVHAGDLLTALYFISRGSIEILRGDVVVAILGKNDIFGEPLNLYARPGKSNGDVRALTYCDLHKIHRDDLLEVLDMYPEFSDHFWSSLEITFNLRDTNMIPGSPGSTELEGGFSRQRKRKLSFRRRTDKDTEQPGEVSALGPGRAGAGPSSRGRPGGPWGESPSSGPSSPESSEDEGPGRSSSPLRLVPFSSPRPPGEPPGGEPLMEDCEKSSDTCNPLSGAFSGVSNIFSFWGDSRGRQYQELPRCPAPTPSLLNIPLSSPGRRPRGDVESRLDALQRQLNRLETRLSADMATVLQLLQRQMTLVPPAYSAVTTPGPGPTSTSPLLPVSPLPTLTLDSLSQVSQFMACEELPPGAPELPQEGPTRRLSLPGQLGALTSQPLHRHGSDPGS
Take `CCN1CCN(c2nc(NCCO)c3ccccc3n2)CC1.Cl`: the “hERG current change (%, negative = inhibition) at 10uM” value stood at -16.7%. On to `O=C(CSc1nc(=O)n2ccccc2n1)N1CCC(Cc2ccccc2)CC1`, for which the “hERG current change (%, negative = inhibition) at 10uM” value was -58.1%.

For `CN(C)/C=C/C(=O)c1ccc2noc(-c3ccc(F)cc3)c2c1`, the “hERG current change (%, negative = inhibition) at 10uM” value is recorded as -9.41%. With `Nn1c(SCC(=O)NCC2CCCO2)nnc1-c1ccc(OC(F)F)cc1` (stereo not drawn), the “hERG current change (%, negative = inhibition) at 10uM” value is given as -68.5%. On to `O=S(=O)(c1ccccc1C(F)(F)F)N1CCN(S(=O)(=O)c2ccccc2C(F)(F)F)CC1`, for which the “hERG current change (%, negative = inhibition) at 10uM” value came to -2.32%. As for `O=C(c1ccccc1)c1ccc(C(=O)N2CCN(c3ccc(F)cc3)CC2)o1`, the “hERG current change (%, negative = inhibition) at 10uM” value is recorded as -78.4%.

In the case of `CC(C)(C)OC(=O)NCc1n[nH]c(=S)n1C1CC1`, the “hERG current change (%, negative = inhibition) at 10uM” value is given as 14.5%. `Cn1c(=O)c2c(nc(N3CCOCC3)n2C)n(C)c1=O`: the “hERG current change (%, negative = inhibition) at 10uM” value is reported as -4.44%. Under `COc1ccc(Br)cc1CNc1ccccc1.O=C(O)C(=O)O` stands 9.4%. As to `COc1ccc(C(=O)Nc2nc3ccccc3s2)cc1`, the “hERG current change (%, negative = inhibition) at 10uM” value was 11.6%.

Consider `Cc1ccc(NC(=O)C2CCN(S(=O)(=O)c3cccs3)CC2)cc1C`, for which the “hERG current change (%, negative = inhibition) at 10uM” value was found to be -31.1%. For `O=c1ccc(-c2ccc([N+](=O)[O-])cc2)nn1-c1ccccc1`, the “hERG current change (%, negative = inhibition) at 10uM” value is -55%.

Take `CCc1nc2sc3c(c2c(=O)n1N)CC(C)(C)OC3`: the “hERG current change (%, negative = inhibition) at 10uM” value is listed as 7.31%. Take `CCOC(=O)C1(Cc2ccccc2)CCCN(CCO)C1` (stereo not drawn): the “hERG current change (%, negative = inhibition) at 10uM” value worked out at 6.18%. With `CCC1(C(=O)OC)CCc2c(cc(OC)c3ccccc23)C1=O` (stereo not drawn), the “hERG current change (%, negative = inhibition) at 10uM” value is 3.07%.

As for `Cc1ccc(NC(=S)N2CCCC2)cc1Cl`, the “hERG current change (%, negative = inhibition) at 10uM” value is given as 11.5%. Turning to `O=C(O)C(=O)O.O=[N+]([O-])c1ccc(Oc2ccc(C(F)(F)F)cn2)cc1`, the “hERG current change (%, negative = inhibition) at 10uM” value was -53.9%.

For the compound `Cc1ccc(OC(C)c2nnc(N)s2)cc1Cl` (stereo not drawn), the “hERG current change (%, negative = inhibition) at 10uM” value was -2.12%. For `CCn1c(=O)c2c(nc(SCC(=O)NCC3CCCO3)n2C)n(C)c1=O` (stereo not drawn) the value was -0.794%; for `CC(=O)n1cc([C@H]2C=C(C(=O)Nc3ccccc3)O[C@@H](OCc3ccc(CO)cc3)C2)c2ccccc21`, -2.85%; for `C/C=C/c1ccc(OCCOCCOc2cccc3cccnc23)c(OC)c1`, -50.5%. Turning to `O=C(c1ccc(Cl)cc1)C1CCCN(C2CCSCC2)C1` (stereo not drawn), the “hERG current change (%, negative = inhibition) at 10uM” value is listed as -78.9%. With `COc1ccc(/C=C2\SC(=O)N(CC(=O)Nc3ccccc3O)C2=O)cc1OC`, the “hERG current change (%, negative = inhibition) at 10uM” value stood at 9.72%. Regarding `N#Cc1ccc(-c2nc3ccccc3nc2-c2ccccc2)cc1C#N`, the “hERG current change (%, negative = inhibition) at 10uM” value turned out to be 21.7%. For `Cc1ccc(NC(=O)C(c2ccccc2)N2CCN(CC(=O)N3CCOCC3)CC2)cc1Cl` (stereo not drawn) the value was -67.4%; for `COc1cc(C)c(NC(=S)Nc2ccc(Cl)c(Cl)c2)cc1OC`, 5.06%. Under `O=C(Nc1ncc(C(F)(F)F)cc1Cl)c1ccc(S(=O)(=O)N2CCOCC2)cc1` stands -13.4%; under `OCc1ccccc1N=c1ssnc1Cl`, 15.9%; under `Cc1cc(/C=C(/C#N)C(=O)Nc2ccc(Cl)cc2)c(C)n1-c1cccnc1`, -67.5%. `CN(CC(=O)Nc1ccc(Cl)cc1F)C1CCS(=O)(=O)C1` (stereo not drawn): the “hERG current change (%, negative = inhibition) at 10uM” value is given as -20.6%. In the case of `Cc1nnc(NC(=O)CSc2ccc([N+](=O)[O-])cn2)s1`, the “hERG current change (%, negative = inhibition) at 10uM” value is on record as 17.9%. For the compound `CC1(C)CC(=O)C(C=NCCN2CCN(C3CC(=O)N(c4ccc(F)cc4)C3=O)CC2)=C(O)C1` (stereo not drawn), the “hERG current change (%, negative = inhibition) at 10uM” value is on record as 6.86%. Regarding `Cc1cc(N2CCN(S(=O)(=O)Cc3ccccc3)CC2)n2ncnc2n1`, the “hERG current change (%, negative = inhibition) at 10uM” value is -46.1%.

With `Nc1c(Cl)ncnc1N/N=C/c1ccnc2ccccc12`, the “hERG current change (%, negative = inhibition) at 10uM” value was 1.91%. For `Cc1ccccc1Nc1nc(N)nc(COC(=O)CCS(=O)(=O)c2ccccc2)n1` the value was -14.4%; for `Cc1ccccc1NC(=O)C1CCN(C(=O)N2CCOc3ccccc32)CC1`, -8.57%; for `CCOc1cc2[nH]c(=O)n(CCCN3CCN(c4ccc(OC)cc4)CC3)c(=O)c2cc1OCC`, -67.8%. `COCCNC(=O)CCc1c(C)nc2c(c(C)nn2-c2ccc(C)cc2)c1C`: the “hERG current change (%, negative = inhibition) at 10uM” value is listed as -17.6%.

As for `CN(C)CCCN(C(=O)c1sc2ccccc2c1Cl)c1nc2ccc(F)cc2s1.Cl`, the “hERG current change (%, negative = inhibition) at 10uM” value turned out to be -19.7%. Under `Cc1ccccc1C(=O)NNc1ccc([N+](=O)[O-])cc1` stands -17.3%; under `N#Cc1cc2ccccc2nc1SCC(=O)NC1CC1`, 4.58%; under `NC(=O)COC(=O)c1ccc(Cl)c(S(=O)(=O)N2CCCCCC2)c1`, -4.36%. Under `CN1CCC(NC(=O)Nc2cccc(C(F)(F)F)c2)CC1` stands -0.705%; under `COc1ccc2c(N)c(C(=O)NN)[nH]c2c1`, 2.16%. Turning to `Cc1ccc(Nc2nc(N)nc(CN3CCN(c4ccccc4)CC3)n2)cc1Cl`, the “hERG current change (%, negative = inhibition) at 10uM” value is on record as -66.4%. As for `COc1cc(OC)cc(C(=O)N[C@H](C(=O)Nc2ccc(NC(C)=O)cc2)C(C)C)c1`, the “hERG current change (%, negative = inhibition) at 10uM” value is on record as 13%. Take `CN(C)S(=O)(=O)c1ccc(NC(=O)CN2CCc3ccccc32)cc1`: the “hERG current change (%, negative = inhibition) at 10uM” value came out at 11.8%. For the compound `COc1cccc(NC(=O)Cc2nnc(SCC(=O)NC(C)c3ccccc3)n2C)c1` (stereo not drawn), the “hERG current change (%, negative = inhibition) at 10uM” value is 15.1%. For the compound `CCOc1ccc(/C=N/Nc2nc(N3CCCC3)nc(N3CCCC3)n2)cc1OC`, the “hERG current change (%, negative = inhibition) at 10uM” value is -12%. Under `O=C(NCCCc1ccncc1)C1CCC(=O)N(CCc2cccc(F)c2)C1` (stereo not drawn) stands -51.8%; under `Cn1c(SCC2CCCO2)nnc1-c1cccc([N+](=O)[O-])c1` (stereo not drawn), 8.76%; under `C(=N\Nc1nc(-c2ccccc2)cs1)/c1cccs1`, 18.5%.

As for `COc1cc(NC(=O)CCCNC(=O)Cn2cnc3sc4c(c3c2=O)CCCC4)cc(OC)c1OC`, the “hERG current change (%, negative = inhibition) at 10uM” value came to 29.6%. With `O=S(=O)(c1ccc(F)cc1)N1CCN(c2ccccc2)CC1`, the “hERG current change (%, negative = inhibition) at 10uM” value was -6.53%. For `CC(C)Oc1c(Cl)cc(CNC(C)(C)CO)cc1Cl` the value was 0.775%; for `Cc1ccc(NC(=O)c2sc(Cl)nc2-c2ccccc2)cc1`, 18.2%; for `COc1ccc2[nH]cc(CCNS(=O)(=O)c3ccc(F)cc3)c2c1`, 4.05%.

Values taken from article PMC4336329 (PLoS ONE, 2015).
